# Compound activity: PubChem BioAssay, several laboratories
# HIF-2a block – HIF-2a reporter inhibitors, primary screen, luminescence, 786-0 RCC cells; 786-0 RCC cells HIF-2a reporter, luciferase luminescence, overnight; inhibition, % at 18.8 µM; 0.72% of 360,000 active;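 active = inhibition of the luminescence signal of 40% or more relative to plate controls, in a single-dose primary screen at 18.75 µM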
# ABHD5 PLIN5 PPI – ABHD5-PLIN5 interaction inhibitors, primary screen, cell lysate, split luciferase complementation, luminescence. Perilipin-5 (Homo sapiens) + 1-acylglycerol-3-phosphate O-acyltransferase ABHD5 (Homo …. Split G. princeps luciferase complementation, 4 h. inhibition, % at 4 µM. 0.78% of 360,000 active. AID 602281, 2012;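 active = inhibition above the mean inhibition across every tested compound plus 3 SD, cut at about 22% in these data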;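 note: 0% = DMSO only wells and the 100% control is not disclosed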
# Target sequence (Q00G26 whole entry, looked up): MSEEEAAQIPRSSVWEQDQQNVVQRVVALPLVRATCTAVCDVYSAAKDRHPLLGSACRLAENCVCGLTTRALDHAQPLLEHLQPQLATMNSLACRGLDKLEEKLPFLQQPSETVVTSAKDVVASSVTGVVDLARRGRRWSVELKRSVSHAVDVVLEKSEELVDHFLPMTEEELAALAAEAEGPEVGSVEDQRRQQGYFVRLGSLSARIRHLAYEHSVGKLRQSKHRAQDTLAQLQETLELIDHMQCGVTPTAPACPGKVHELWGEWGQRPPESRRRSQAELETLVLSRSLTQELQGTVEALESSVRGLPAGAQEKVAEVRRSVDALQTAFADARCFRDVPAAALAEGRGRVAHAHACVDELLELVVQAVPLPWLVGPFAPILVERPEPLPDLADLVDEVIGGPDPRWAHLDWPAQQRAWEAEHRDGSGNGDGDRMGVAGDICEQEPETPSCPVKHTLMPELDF
# Target sequence (Q8WTS1 whole entry, looked up): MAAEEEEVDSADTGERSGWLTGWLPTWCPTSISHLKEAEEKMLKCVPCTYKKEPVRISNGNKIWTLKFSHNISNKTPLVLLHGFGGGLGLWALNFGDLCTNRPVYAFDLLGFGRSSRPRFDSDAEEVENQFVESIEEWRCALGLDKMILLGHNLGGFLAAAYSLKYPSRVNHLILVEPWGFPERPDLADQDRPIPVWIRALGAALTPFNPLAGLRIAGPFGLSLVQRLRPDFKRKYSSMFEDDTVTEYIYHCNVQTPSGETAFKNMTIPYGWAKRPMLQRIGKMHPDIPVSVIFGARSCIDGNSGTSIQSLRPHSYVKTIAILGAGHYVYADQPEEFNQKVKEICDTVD
# CF NFkB inh – inhibitors of PAF-induced NF-kB signaling, primary screen, cell-based, GFP fluorescence, uHTS; 0.86% of 360,000 active; inhibition, % at 5 µM; AID 588850, 2011; KKLEB NF-kB-GFP reporter, GFP fluorescence overnight;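 active = at least 50% inhibition at 5 µM, scaled per plate between neutral and stimulator controls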;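 note: PAF is a Pseudomonas aeruginosa culture filtrate used as stimulus; plate controls were PAF-stimulated DMSO wells for no effect and unstimulated DMSO wells for full effect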
# Peg3 promoter – Peg3 promoter-driven luciferase inhibitors, primary screen, cell-based, HeLa, luciferase luminescence; HeLa PEG-Prom luciferase reporter, overnight; inhibition, % at 20 µM; 1.7% of 360,000 active; AID 588405, 2011;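 active = inhibition of at least 50% at 20 µM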
# KKLEB tox – cytotoxicity in KKLEB CF airway cells, primary screen, cytotoxicity control for CF NF-kB inhibitor project, cell-based, uHTS, fluorescence assay plates; KKLEB CF airway cells viability, ATPlite luminescence, overnight; stronger effect = lower value; cells stimulated with P. aeruginosa culture filtrate; 0.36% of 360,000 active; activity change (cytotoxicity), % at 5 µM;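 active = corrected activity change at or below -50% at 5 µM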
# Mdm2-MdmX inh – inhibitors of human Mdm2-MdmX association, primary screen, cell-based, luminescence, split luciferase, SaOS-2, uHTS; Protein Mdm4 (Homo sapiens) + E3 ubiquitin-protein ligase Mdm2 (Homo sapiens), …; SaOS-2 split-luciferase Mdm2/MdmX complementation; inhibition, % at 8 µM; 3% of 330,000 active;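 active = inhibition of at least 50% at 8 µM in the primary screen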
# CF NFkB conf – inhibitors of PAF-induced NF-kB signaling, retest, confirmation, cell-based, GFP fluorescence, single concentration; 64% of 1,300 active; KKLEB CF airway cells, overnight; AID 602472, 2012; shares compounds with CF NFkB inh; inhibition, % at 5 µM; in the data active = inhibition above about 40%;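 note: stimulus PAF is a Pseudomonas aeruginosa filtrate and not platelet activating factor; plate controls were DMSO wells with stimulus for no effect and unstimulated DMSO wells for full effect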
# * hit, by the source's call; / = not tested or not shown; ! = a repeat was not active. Sampled rows, rich in hits. Any-hit rate of the full collection: about 4.6%.
SMILES,HIF-2a block,ABHD5 PLIN5 PPI,CF NFkB inh,Peg3 promoter,KKLEB tox,Mdm2-MdmX inh,CF NFkB conf
CC(=O)Nc1ccc(CN(C)c2c(C)nc3ccc(C(=O)N(C)Cc4ccccc4)cn23)cc1,9,8,-1,11,2,/,/
CCC1CCc2c(sc(NC(=O)c3cnccn3)c2C(N)=O)C1 (stereo not drawn),-11,-2,65*,-87,-38,49,11
COc1cccc(-c2cnc(C(O)c3cc(C)cc(C)c3)[nH]2)c1 (stereo not drawn),-8,1,-31,17,6,/,/
Cc1ccc(C(=O)c2cncc(Br)c2)cc1,-66,0,50*,-78,-8,18,62*
CC(c1ccccc1)N1C(=O)c2ccc(C(=O)Nc3ccc(Br)cc3C(=O)O)cc2C1=O (stereo not drawn),-3,4,60*,10,-4,12,44*
Cc1ccc(-n2c(SCC(=O)NCc3ccco3)nc3sc4c(c3c2=O)CC(C)(C)SC4)cc1,5,6,10,16,-13,13,/
Cc1cc(Br)cn2c(Cc3ccsc3)c(-c3ccc(Cl)cc3)nc12,-12,2,50*,46,-2,/,13
COc1ccc(Cc2c(-c3ccco3)nc3ccc(Br)cn23)c(C)c1,-21,43*,53*,5,-26,/,-13
Cc1cc2c(cc1C)-n1nnnc1C(N1CCCNCC1)C(=O)N2 (stereo not drawn),7,-3,/,/,/,/,/
Cc1cc(Br)cn2c(Cc3ccsc3)c(-c3ccco3)nc12,15,15,60*,7,-18,/,-3
CC1=C(C(=O)N(C(C)C)C(C)C)CC(CC(=O)NCc2ccco2)C(=O)N1CCC1=CCCCC1 (stereo not drawn),8,6,-12,4,-7,/,/
CCC(=O)N1CC2(CC(c3cccc(NC(=O)CC(c4ccccc4)c4ccccc4)c3)=NO2)C[C@H]1C(N)=O (stereo partly drawn),1,-3,6,16,-4,-2,/
O=C(NCc1ccco1)C1CCN(C(=O)c2cc3sccc3n2Cc2ccc(F)cc2)CC1,-7,6,5,5,-4,23,/
CCCCCCCCN1C(=O)[C@H](CC(=O)NCc2ccc(OC)c(OC)c2)C[C@@]2(C(=O)OC)CC(C)(C)CC=C12,0,2,/,/,/,/,/
COc1cccc(C(=O)N2CCCc3ccccc32)c1,5,0,54*,9,-50,21,10
CCc1ccc(NC(=O)CCC(=O)c2ccccc2)cc1,-44,-2,-2,6,5,6,/
Cc1ccc(C(=O)Nc2cccc(C(F)(F)F)c2)cc1NC(=O)c1nccnc1N,12,2,59*!,10,-44,30,78*
CS(=O)(=O)c1ccc(C(=O)OCC(=O)Nc2cccnc2Cl)cc1[N+](=O)[O-],-1,11,90*,24,-31,38,40
CCOc1ccc(NC(=O)CSc2ncc(-c3ccc(F)cc3)n2Cc2ccco2)cc1,14,-1,-4,11,-2,20,/
COc1cccc(C(C)(O)c2nc(-c3ccc(C)c(C)c3)cs2)c1 (stereo not drawn),3,-7,-10,-5,4,/,/
CN(C)c1ccc(/C=C2\CCC/C(=C\c3ccccc3)C2=O)cc1,-102,5,-21,-110,12,/,/
O=C(Nc1ccccc1)Nc1ncc([N+](=O)[O-])s1,-136,2,57*,-142,-42,-26,87*
O=C(Nc1ccc(NC(=O)c2ccccn2)cc1)C(=O)Nc1ccc2c(c1)OCCO2,-15,-4,55*,-16,-47,41,11
COc1ccc(CCNC(=O)c2c(O)c3c([nH]c2=O)CCCC3)cc1,12,2,51*,11,-36,3,36
